The values below come from PubChem BioAssay (Tox21).

The nature of test [1]: qHTS assay for small molecules that induce genotoxicity in human embryonic kidney cells expressing luciferase-tagged ATAD5 (AID 651632). Note: % is set by controls: 0 for no effect and ±100 for the full control effect; nearly all actives have a fitted effect of over 15% in size. An outline of the steps: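 Genotoxicity read-out via ATAD5-luciferase: HEK293T cells, 16 hr compound incubation at 37C, Amplite detection.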
A general note: qHTS replaces the single test concentration by a dilution series.

Test [2] is described as follows: qHTS assay for small molecule disruptors of the mitochondrial membrane potential - cell viability (AID 720634; calls by dose curve;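 note: human HepG2 liver cancer cells; % is set by controls: 0 for no effect and ±100 for the full control effect; nearly all actives have a fitted effect of over 20% in size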). An outline of the steps:
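Human hepatoma HepG2 cells were treated for 1 hr with test chemicals, then given m-MPI dye and CellTiter-Glo. Cell viability reflects luminescence proportional to cellular ATP.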

Test [3] is described as follows: qHTS assay for small molecule disruptors of the mitochondrial membrane potential (AID 720635). Note: potency is the fitted concentration of half-maximal effect. An outline of the steps:
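Mitochondrial membrane potential tracked with Mito-MPS dye, red aggregates (ex 540/em 590 nm) against green monomers (ex 490/em 535 nm). Compound treatment 1 hr at 37C, dye 30 min in HepG2.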

Test [4] can be described thus: qHTS assay to test for compound auto fluorescence at 590 nm (red) in HepG2 cells (AID 720674). Note: % is set by controls: 0 for no effect and ±100 for the full control effect. Put shortly: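 Red autofluorescence (Ex/Em 540/590 nm, Rose Bengal sodium equivalents) was measured in HepG2 cells, 2,000 per well in MEM plus 10% FBS, plated overnight at 37 C. Readings were taken 1 hr after adding 23 nL compound or DMSO, at 37 C and 5% CO2.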
Test [5] is described as follows: qHTS assay to test for compound auto fluorescence at 535 nm (green) in HepG2 cells (AID 720675). Note: % is set by controls: 0 for no effect and ±100 for the full control effect.
Test [6] in a line: qHTS assay to test for compound auto fluorescence at 460 nm (blue) in HEK293 cells (AID 720678). Note: % is set by controls: 0 for no effect and ±100 for the full control effect. An outline of the steps:
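HEK293, 2,000 cells/well, 10% dialyzed FBS; attach 4-5 hr 37C; pin compound or DMSO; o/n 37C/5% CO2; fluorescence 405/460 nm; triamterene-equivalent units.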

Test [7] can be described thus: qHTS assay to test for compound auto fluorescence at 590 nm (red) in HEK293 cells (AID 720679). Note: % is set by controls: 0 for no effect and ±100 for the full control effect. An outline of the steps:
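Intensity at 540nm excitation and 590nm emission is reported as Rose Bengal sodium-equivalent autofluorescence. Measurements followed overnight exposure (37C, 5% CO2) of HEK293 cells, 2,000 per well, to 23 nL compound.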

The nature of test [8]: qHTS assay to test for compound auto fluorescence at 535 nm (green) in HEK293 cells (AID 720680). Note: % is set by controls: 0 for no effect and ±100 for the full control effect.
Test [9] can be described thus: qHTS assay to test for compound auto fluorescence at 460 nm (blue) in HEK293 cell free culture (AID 720681). Note: % is set by controls: 0 for no effect and ±100 for the full control effect. Put shortly:
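Blue fluorescence (Ex 405/Em 460 nm, triamterene-equivalent) was read immediately after pin transfer of compound or DMSO into medium (DMEM, 10% FBS) without cells.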

Test [10] can be described thus: qHTS assay to test for compound auto fluorescence at 535 nm (green) in HEK293 cell free culture (AID 720682). Note: % is set by controls: 0 for no effect and ±100 for the full control effect. Put shortly: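 Measurement is a direct plate read of green fluorescence (485 nm in, 535 nm out) after compound addition to serum-supplemented DMEM lacking cells, with fluorescein used to express intensities.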
Test [11] can be described thus: qHTS assay to test for compound auto fluorescence at 590 nm (red) in HepG2 cell free culture (AID 720684). Note: % is set by controls: 0 for no effect and ±100 for the full control effect. An outline of the steps:
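Steps: dispense MEM/10% FBS medium, no cells; pin compound or DMSO vehicle; read red channel, Ex/Em 540/590 nm. Output given as Rose Bengal sodium equivalents.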

Test [12] in a line: qHTS assay to test for compound auto fluorescence at 460 nm (blue) in HepG2 cell free culture (AID 720685). Note: % is set by controls: 0 for no effect and ±100 for the full control effect. Put shortly:
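Compound (23 nL) or DMSO pinned into cell-free MEM with 10% FBS; blue fluorescence read at 405/460 nm excitation/emission, expressed as auto-fluorescence equivalency to triamterene.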

Test [13] can be described thus: qHTS assay to test for compound auto fluorescence at 535 nm (green) in HepG2 cell free culture (AID 720686). Note: % is set by controls: 0 for no effect and ±100 for the full control effect.
A short description of test [14]: qHTS assay to test for compound auto fluorescence at 460 nm (blue) in HepG2 cells (AID 720687). Note: % is set by controls: 0 for no effect and ±100 for the full control effect. An outline of the steps: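 Blue-channel autofluorescence (Ex/Em 405/460 nm, triamterene-equivalent) was measured after 1 hr compound exposure at 37 C, 5% CO2. Cells were HepG2, plated overnight at 37 C in MEM plus 10% FBS.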
The target of test [15] is Glucocorticoid receptor (Homo sapiens) (UniProt P04150). Nature of the test: qHTS assay to identify small molecule agonists of the glucocorticoid receptor (GR) signaling pathway (AID 720691; active = well fitted activation curve with a large enough effect in the signal ratio in the repeat runs, not every such curve was filed as active; the % refers to the signal ratio; note: potency is the fitted concentration of half-maximal effect). As to conditions: GR-bla HeLa, beta-lactamase reporter ratio, 18 h; activation: at 62.4 µM (top of the series) unless noted. Put shortly: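 Beta-lactamase reporter activity, read as fluorescence intensity, was measured in GR-bla HeLa cells exposed to compounds for 18 h at 37 C and then loaded with LiveBLAzer B/G FRET substrate for 2 h at room temperature.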

A short description of test [16]: qHTS assay for small molecules that induce genotoxicity in human embryonic kidney cells expressing luciferase-tagged ATAD5 - cell viability (AID 651634; calls by dose curve; note: nearly all actives have a fitted effect of over 25% in size; note: potency is the fitted concentration of half-maximal effect). An outline of the steps:
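Live-cell protease activity (CellTiter-Fluor, fluorescence) indicates viability. HEK293T cells with luciferase-tagged ATAD5; 15.5 hr compound treatment at 37C.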

A short description of test [17]: qHTS assay to test for compound auto fluorescence at 590 nm (red) in HEK293 cell free culture (AID 720683). Note: % is set by controls: 0 for no effect and ±100 for the full control effect. Put shortly: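 Red-channel autofluorescence of compounds in culture medium (DMEM, 10% FBS), no cells, measured at 540/590 nm. Rose Bengal sodium is the reference fluorophore for equivalence.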
Test [18] can be described thus: qHTS assay for small molecule agonists of the p53 signaling pathway - cell viability (AID 651633; calls by dose curve;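 note: p53RE-bla HCT reporter cells with a stable beta-lactamase p53 reporter; % is set by controls: 0 for no effect and ±100 for the full control effect; nearly all actives have a fitted effect of over 30% in size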). Put shortly:
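Viability counter-read: CellTiter-Glo luminescence (30 min, room temperature) in the same p53RE-bla plates. These plates had been exposed to compounds for 16 h at 37 C.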

Structures are written as SMILES. Several values for one entry are separate records, joined by “and”; a condition that tells them apart may be missing. Equal entries are not always repeated. Unmarked numbers belong to inactive results. Inconclusive results are not listed. Activity calls are given as the source filed them. Unless noted, calls come from the whole dose curve; as a rule, active = well fitted curve in the direction sought with a large enough effect in the repeat runs; inconclusive = weak or mixed curves; inactive = no such curve, though single readings can be large; an effect the other way counts as inactive or inconclusive.

Glucocorticoid receptor (Homo sapiens), sequence (P04150 whole entry, looked up): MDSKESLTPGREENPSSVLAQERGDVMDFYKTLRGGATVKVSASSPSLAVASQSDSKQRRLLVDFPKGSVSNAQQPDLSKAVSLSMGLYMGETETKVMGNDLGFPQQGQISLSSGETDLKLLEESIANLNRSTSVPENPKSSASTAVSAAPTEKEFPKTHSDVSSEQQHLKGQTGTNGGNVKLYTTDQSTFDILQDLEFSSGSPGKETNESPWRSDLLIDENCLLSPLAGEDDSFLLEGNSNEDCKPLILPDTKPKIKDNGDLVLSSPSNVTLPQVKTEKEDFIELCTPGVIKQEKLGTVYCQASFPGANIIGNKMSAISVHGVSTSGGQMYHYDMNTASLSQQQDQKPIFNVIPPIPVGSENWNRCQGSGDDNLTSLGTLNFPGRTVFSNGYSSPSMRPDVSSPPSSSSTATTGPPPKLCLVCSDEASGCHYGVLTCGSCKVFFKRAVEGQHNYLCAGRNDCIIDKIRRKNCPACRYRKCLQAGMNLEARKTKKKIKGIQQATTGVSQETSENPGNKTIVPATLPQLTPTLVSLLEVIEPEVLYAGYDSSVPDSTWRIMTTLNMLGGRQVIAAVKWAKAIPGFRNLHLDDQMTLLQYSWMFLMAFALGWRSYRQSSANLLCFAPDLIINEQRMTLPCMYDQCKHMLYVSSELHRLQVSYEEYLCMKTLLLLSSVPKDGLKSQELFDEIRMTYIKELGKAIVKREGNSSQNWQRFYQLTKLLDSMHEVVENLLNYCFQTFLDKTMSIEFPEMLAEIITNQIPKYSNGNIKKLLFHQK

Take `CC(C)C[C@H]1C(=O)N2CCC[C@H]2[C@]2(O)O[C@](NC(=O)[C@@H]3C=C4c5cccc6[nH]c(Br)c(c56)C[C@H]4N(C)C3)(C(C)C)C(=O)N12`: the Potency entry in test [1], in test [2], in [4], in test [5], in [7] and in test [11] was “inactive” each time. In addition, the Potency result in test [13] and in [15] was “inactive” throughout. Besides, in test [3], the Potency was 10.6 µM (active) and 8.23 µM (active). Also, the compound was called inactive in test [6], in test [8], in test [9], in [10], in test [12] and in test [14].

For `CN(C)c1ccc(/C=C/c2ccc([N+](=O)[O-])cc2)cc1`, in test [16], the activity, negative = cytotoxicity is 49.6% [at 8.08 µM]. Also, the activity change, negative = cytotoxicity in test [2] was -8.24% [at 8.08 µM]. For the same compound, in test [4], the fluorescence, relative to Rose Bengal is 0% [at 3.72 µM]. For the same compound, the fluorescence, % of fluorescein control is -0.0437% [at 3.72 µM] in [5] and -0.0291% [at 3.72 µM] in [13]. Also, the fluorescence, % of triamterene in test [6] was 0.0267% [at 3.72 µM]. Further, the fluorescence, % of fluorescent control is 0.111% [at 3.72 µM] in test [7], -0.202% [at 3.72 µM] in [9], -0.0827% [at 3.72 µM] in test [12] and -0.0831% [at 3.72 µM] in test [14]. In addition, the fluorescence, % of fluorescein in test [8] was 0.0174% [at 3.72 µM]. The activity change in [10] is -0.151% [at 3.72 µM]. Moreover, the fluorescence, % of Rose Bengal in [11] was -0.037% [at 3.72 µM].

For `OCCN1CCN(CCCN2c3ccccc3C=Cc3ccccc32)CC1`, the Potency entry in [1], in test [2], in test [4], in test [5], in [11] and in [15] was “inactive” each time. The result in [6], in [8], in test [9], in test [10], in test [12] and in [14] was inactive.

For `CC(C)O.CC(C)O.CCOC(=O)/C=C(\C)O.CCOC(=O)/C=C(\C)O.[Ti]`, the Potency result in test [16], in test [2], in [5], in test [7], in [17] and in test [11] was “inactive” throughout. In addition, in test [13], the Potency entry was “inactive”. Moreover, the compound was classed as inactive in test [6], in test [8], in test [9], in test [10], in [12] and in [14].

For the compound `O=C(CS)Nc1ccccc1`, the Potency result in [1], in [2], in [4], in test [5], in test [7] and in [17] was “inactive” throughout. For the same compound, in test [11], the Potency entry is “inactive”. Besides, the result in test [6], in test [8], in test [9], in test [10], in test [12] and in [14] was inactive.

Take `Cc1cccc(C)c1OCC(=O)N[C@@H](Cc1ccccc1)[C@@H](O)C[C@H](Cc1ccccc1)NC(=O)[C@H](C(C)C)N1CCCNC1=O`: the Potency result in [1], in test [2], in test [4], in test [5], in test [7] and in [17] was “inactive” throughout. Also, the Potency entry in test [11], in [13] and in test [15] was “inactive” throughout. Further, in test [16], the Potency was 26.6 µM (active). The compound was called inactive in test [6], in [8], in test [9], in [10] and in test [14].

As to `CCCNCC(O)COc1ccccc1C(=O)CCc1ccccc1` (centres undefined), the Potency entry in test [18], in test [16], in [2], in [4], in [5] and in [7] was “inactive” throughout. Besides, the Potency entry in [17] and in [11] was “inactive” throughout. The result in test [6], in test [8], in test [9], in [10], in [12] and in test [14] was inactive.

Turning to `C[Si](C)(CCCN)O[Si](C)(C)CCCN`, the Potency entry in [1], in test [16], in test [2], in test [4], in test [5] and in test [7] was “inactive” each time. The Potency result in test [17], in [11] and in test [15] was “inactive” in each case. Besides, the result in [6], in test [8], in [9], in [10], in [12] and in test [14] was inactive.

In the case of `Brc1c2ccccc2c(Br)c2ccccc12`, the activation in [1] is 1.86% [at 8.08 µM]. For the same compound, the activity, negative = cytotoxicity in test [16] was 21.9% [at 8.08 µM]. Moreover, the activity change, negative = cytotoxicity in test [2] is -7.1% [at 8.08 µM]. Further, in test [4], the fluorescence, relative to Rose Bengal is 0.105% [at 3.72 µM]. Moreover, the results for the fluorescence, % of fluorescein control in test [5] and in [13] were 0.0196% [at 3.72 µM] and 0.0474% [at 3.72 µM], respectively. For the same compound, in test [6], the fluorescence, % of triamterene is 0.364% [at 3.72 µM]. For the same compound, in [8], the fluorescence, % of fluorescein is 0.0022% [at 3.72 µM]. Besides, the fluorescence, % of fluorescent control in test [9] was 0.357% [at 3.72 µM]; in test [12], 0.581% [at 3.72 µM]; in test [14] it was 1.18% [at 3.72 µM]. The activity change in test [10] is -0.0415% [at 3.72 µM]. Besides, the fluorescence, % of Rose Bengal in test [11] was 0.241% [at 3.72 µM]. Moreover, in [15], the Potency is 0.882 µM (active).
